Measured values from PubChem BioAssay AID903 (National Center for Advancing Translational Sciences (NCATS), 2007).
The campaign covered roughly 55,000 compounds. About 340 (0.62%) were called active. Another 3% or so got no clear call; they are omitted. The sample as a whole holds a higher share of actives than the screen did. A number with no mark means an inactive call. The call rests on the fitted dose curve; in most records, active means well fitted cell-killing curve with a large enough effect; inconclusive means small, poorly fitted or top-dose-only effect; inactive means no such curve, though single readings can be large or run the other way.
Potency means the concentration at half of the fitted maximal effect.

Assay: qHTS Screen for Compounds that Selectively Target Cancer Cells with p53 Mutations: Cytotoxicity of p53 Null Cells at the Permissive Temperature; further: nearly all actives have a fitted effect of over 55% in size;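 on activity change, negative = cytotoxicity: 0% = DMSO only and -100% = full killing by 100 µM tamoxifen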
Conditions: H1299-neo p53 null cells, ATP luminescence, 24 h, 32C; series mostly up to 46.1 µM; activity change, negative = cytotoxicity: at the top concentration
In short: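 Overnight 37C seeding (600 cells/well) of H1299-neo preceded a 24 hr, 32C exposure to compounds up to 46 uM. ATP levels, read by luminescence after 20 min at RT, indicated surviving cells.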
In the case of CCC(=O)N1CCc2cc(S(=O)(=O)CCC(=O)N3CCN(c4ccccc4F)CC3)ccc21, the “activity change, negative = cytotoxicity” value is reported as 9.11%. In the case of COc1ccc(N2CCN(S(=O)(=O)CCNC(=O)C(c3ccccc3)c3ccccc3)CC2)cc1, the “activity change, negative = cytotoxicity” value is reported as -14.2%. With COc1ccc(-c2cc3ccc(OCc4nn[nH]n4)cc3oc2=O)cc1 the Potency was 12.6 µM (active). With COc1ccc(CNC(=O)c2ccc3c(O)c(S(=O)(=O)c4ccccc4)c(=O)[nH]c3c2)cc1 the “activity change, negative = cytotoxicity” value was -14.3%. With CCOc1ccccc1CNC(=O)Nc1cn(CC(C)C)c(=O)c2ccccc12 the “activity change, negative = cytotoxicity” value was 6.21%. In the case of Clc1ccc(-n2nnnc2-c2cnc(-c3ccccn3)nc2-c2cccs2)cc1, the “activity change, negative = cytotoxicity” value is reported as 18%. For CCOC(=O)CN1C(C(=O)c2ccccc2)=C(OC(=O)C(C)(C)C)c2ccccc2S1(=O)=O, the “activity change, negative = cytotoxicity” value was -1.26%. In the case of COC(=O)CSc1ccc2nnc(CCNS(=O)(=O)c3ccc(C)cc3)n2n1, the “activity change, negative = cytotoxicity” value is reported as 0.172%. In the case of CCC(=O)NCc1cc(-c2nn(C)c(=O)c3ccccc23)ccc1OC, the “activity change, negative = cytotoxicity” value is reported as -3.54%. For Cc1nn2c(=O)cc(COC(=O)c3cccc(NC(=O)COc4ccccc4Cl)c3)nc2s1, the Potency was 12.6 µM (active). With CCOc1ccc(NC(=O)c2ncoc2-c2ccco2)cc1 the Potency was 12.6 µM (active). In the case of COc1ccc(-c2csc(-c3c(N)c(C(=O)c4ccc(OC)c(OC)c4)n4ccccc34)n2)cc1, the “activity change, negative = cytotoxicity” value is reported as 6.12%. In the case of COc1ccc2oc(-c3cccc(NC(=O)CSc4ccc(Cl)cc4)c3)nc2c1, the “activity change, negative = cytotoxicity” value is reported as -26.4%. For O=C(NC1CCCCC1)c1ccc2c(c1)N(Cc1ccc(Cl)cc1)C(=O)c1ccccc1S2=O (configuration not stated), the “activity change, negative = cytotoxicity” value was -5.35%. In the case of Cc1ccc2nc3c(cc(C(=O)NC4CCCCC4)c(=N)n3C(C)C)c(=O)n2c1, the “activity change, negative = cytotoxicity” value is reported as 2.45%. For CCN(Cc1ccccc1)C(=O)c1cn(-c2cccc(OC)c2)c(=O)c2ccccc12, the “activity change, negative = cytotoxicity” value was 3.16%. For COc1cccc(CNCc2c(C(=O)O)n(Cc3ccc(C)cc3)c3cc(C)ccc23)c1OC, the “activity change, negative = cytotoxicity” value was -5.03%. For Cc1ccccc1CSc1nc(-c2ccccc2)nc2c1Cc1c(CO)cnc(C)c1O2, the “activity change, negative = cytotoxicity” value was -0.829%. In the case of CC1CCCN(Cc2c(O)ccc3c(=O)c(Oc4ccc(C(C)(C)C)cc4)c(C(F)(F)F)oc23)C1 (configuration not stated), the “activity change, negative = cytotoxicity” value is reported as -2.32%. For CCOC(=O)c1ccc(NC(=O)C2CC(=O)NC(=Nc3ccc(C)c(C)c3)S2)cc1 (configuration not stated), the “activity change, negative = cytotoxicity” value was -12.3%. With Cc1cc(OCC(=O)Nc2ncn[nH]2)c(C)c(C)c1Br the “activity change, negative = cytotoxicity” value was 1.71%. For Cc1ccc(NC(=S)NC(=O)/C=C/c2ccc(Cl)cc2)cc1, the “activity change, negative = cytotoxicity” value was 0.296%. For CCOC(=O)c1c(C)[nH]c(CCC(=O)NCCCN2CCN(c3cc(C)ccc3C)CC2)c1C, the “activity change, negative = cytotoxicity” value was 9.67%. In the case of Cc1c(NC(=O)C(C)(C)C)cccc1-c1nc2ccccc2s1, the Potency is reported as 10 µM (active). In the case of O=C(Nc1ccccc1F)c1ccccc1-c1ccccc1, the “activity change, negative = cytotoxicity” value is reported as -0.487%. In the case of CC1CCN(C(=O)Cn2c(=O)n(-c3ccc(Cl)cc3)c(=O)c3c4c(sc32)CCC4)CC1, the “activity change, negative = cytotoxicity” value is reported as 0.896%. For Cc1ccc(NC(=O)c2cn3c4c(ccc(Cl)c4c2=O)OC(C)C3)cc1C (configuration not stated), the “activity change, negative = cytotoxicity” value was -6.91%. With Cc1ccc(CNC(=O)CCC(=O)N2CC(C)Sc3ccccc32)cc1 (configuration not stated) the “activity change, negative = cytotoxicity” value was 0.966%. In the case of O=C(NCCc1ccccn1)c1cc(-c2ccc(Cl)cc2)nc2ccccc12, the “activity change, negative = cytotoxicity” value is reported as -28.2%. For COc1ccc(-c2cc(C(=O)Nc3sc4c(c3C(N)=O)CCCC4)no2)cc1, the “activity change, negative = cytotoxicity” value was 0.619%. In the case of COc1ccc(OC)c2sc(N3CCN(C(=O)C4COc5ccccc5O4)CC3)nc12 (configuration not stated), the “activity change, negative = cytotoxicity” value is reported as -3.09%. For N#CC1(NC(=O)COc2ccc3oc4ccccc4c3c2)CCCCC1, the “activity change, negative = cytotoxicity” value was -4.07%. With COc1ccccc1C1C(C(=O)N2CCCCC2)=C(C)Nc2nc3ccccc3n21 (configuration not stated) the “activity change, negative = cytotoxicity” value was 12.2%. In the case of COc1ccc(C(=O)OCC(=O)NC(=O)CCSc2ccccc2)cc1, the “activity change, negative = cytotoxicity” value is reported as -8.99%. For COc1ccc(CCNC(=O)c2cc(=O)c3c(C)cc(C)cc3o2)cc1OC, the “activity change, negative = cytotoxicity” value was -0.239%. In the case of COc1ccc(S(=O)(=O)c2c(Nc3cccc(Cl)c3)sc(C(=O)c3ccccc3)c2N)cc1, the “activity change, negative = cytotoxicity” value is reported as 5.07%. For Cc1cccc(C)c1-n1ncc(C(=O)NCCCN2CCCCC2)c1C1CCN(C(=O)OC(C)(C)C)CC1, the “activity change, negative = cytotoxicity” value was 7.41%. For CCOC(=O)c1cc2c(=O)n3ccccc3nc2n(CCCOC)c1=NC(=O)C(C)Oc1ccccc1 (configuration not stated), the “activity change, negative = cytotoxicity” value was 5.37%. In the case of COc1ccc(CCNC(=O)c2c3c(nc4ccccc24)C(=O)N(C2CCCCC2)C3)cc1OC, the “activity change, negative = cytotoxicity” value is reported as -8.55%. With C/C=C/c1ccc(OCCOc2ccc(C=O)cc2OC)c(OC)c1 the “activity change, negative = cytotoxicity” value was -1.57%. In the case of O=C(NCc1ccccc1)C1CCN(S(=O)(=O)c2ccc3[nH]c(=O)ccc3c2)CC1, the “activity change, negative = cytotoxicity” value is reported as 2.92%. For COc1cccc(CNC(=O)C(NS(=O)(=O)c2ccc3nc(C)sc3c2)C(C)C)c1 (configuration not stated), the “activity change, negative = cytotoxicity” value was -7.22%. With CC(C)C(=O)Nc1cccc(NC(=O)c2ccc([N+](=O)[O-])cc2Cl)c1 the “activity change, negative = cytotoxicity” value was -9.2%. In the case of CCOc1ccc(C(O)Cc2nc3ccccc3n2C)cc1 (configuration not stated), the “activity change, negative = cytotoxicity” value is reported as -7.33%. With CN(C)CCCO/N=C(\c1ccccc1)c1ccncc1 the “activity change, negative = cytotoxicity” value was 3.09%. With CC(C)(C)c1ccc(C(=O)NCC(=O)OCN2C(=O)c3ccccc3C2=O)cc1 the “activity change, negative = cytotoxicity” value was -4.46%. With CCc1nc2cccnc2n1-c1ccc(CC(=O)Nc2c(C)cccc2C)cc1 the “activity change, negative = cytotoxicity” value was 6.52%. With Cc1nn2c(=O)cc(COC(=O)c3ccccc3NC(=O)COc3ccccc3C)nc2s1 the “activity change, negative = cytotoxicity” value was -5.39%. With O=C(COc1ccccc1)OCc1cc(=O)n2nc(-c3cccs3)sc2n1 the “activity change, negative = cytotoxicity” value was 2.83%. For O=C(Cc1c[nH]c2ccccc12)N/N=C/c1cccc(F)c1, the “activity change, negative = cytotoxicity” value was -18.8%. In the case of CCOc1ccc(CCNC(=O)c2cc3c(=O)n(C)c4ccccc4c3n2C)cc1, the “activity change, negative = cytotoxicity” value is reported as -5.8%. For Cc1ccc(C2CCN(C(=O)c3cnn(-c4ccccc4Cl)c3C3CCN(C(=O)OC(C)(C)C)CC3)C2)cc1 (configuration not stated), the “activity change, negative = cytotoxicity” value was 5.82%.
